Compound activity: PubChem, several laboratories
The list is not random: actives were taken first. Their share in the collection is about 4.4%.
tim23-1 inh: growth inhibitors of tim23-1 mutant yeast, primary screen, luminescence, uHTS | S. cerevisiae tim23-1 growth, BacTiter-Glo luminescence, 24 h | inhibition, % at 20 µM | hit rate 1.3% among 330,000;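 active = growth inhibition of the mutant yeast at or above 50%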;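 also: temperature-sensitive mutant grown at 25 °C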
PfHsp90 set2: growth inhibition of PfHsp90-expressing yeast, primary screen, antimalarial PfHsp90 inhibitor project, S. cerevisiae, BacTiter-Glo luminescence, single point, set 2. BacTiter-Glo ATP, 48 h; yeast lacking PDR1 and PDR3 efflux regulators. AID 504621, 2011. inhibition, % at 9.4 µM. hit rate 0.32% among 310,000;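 active = every replicate shows inhibition above about 80%, whatever the replicate mean, limit read from the data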
SUMO Mot1 rescue: yeast Mot1-301 growth rescue at high temperature, primary screen, SUMOylation pathway inhibitor project, S. cerevisiae, ATP luminescence, 38.5C; S. cerevisiae Mot1-301 growth rescue; percent above DMSO median, 100 means doubled; growth rescue, % at 18.8 µM; hit rate 1% among 320,000;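 active = every valid replicate shows activation above 250% relative to neutral control wells; inactive = the rest, any valid replicate at or below 250%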
tim10-1 inh: growth inhibitors of tim10-1 mutant yeast, primary screen, luminescence, uHTS | S. cerevisiae tim10-1 ts strain growth, BacTiter-Glo, 24 h | inhibition, % at 20 µM | hit rate 2.2% among 330,000;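 active = inhibition of at least 40%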;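 also: mutant grown at 25 °C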
TIM10 inh: growth inhibitors of isogenic TIM10 control yeast, primary screen, counter-screen for tim10-1 yeast inhibitor project, luminescence, uHTS | S. cerevisiae TIM10 strain growth, BacTiter-Glo luminescence, 24 h | inhibition, % at 10 µM | hit rate 1.4% among 330,000;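 active = inhibition of 40% or more at the single tested concentration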;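 also: wild-type TIM10 isogenic control strain grown at permissive 25 °C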
Mot1 SUMO dose: growth restoration of Mot1-301 yeast on galactose, dose response, SUMO pathway inhibitor project, whole organism, S. cerevisiae, ATP luminescence, cherry-picked samples | 2,300 tested, under 10 active | S. cerevisiae Mot1-301 galactose growth, 24 h; -100 = growth of slx-deleted rescue strain | growth activity, percent, % at 42 µM | shares compounds with SUMO Mot1 rescue | AID 493004, 2010;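 active = Signal drops as the depositor expects, and the fitted half-maximal dose is no more than ten times the top valid tested dose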;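 also: more negative values mean stronger growth rescue toward the control strain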
A number is an active result; i = inactive; nt = not tested or not shown; + = active, no number.

SMILES	tim23-1 inh	PfHsp90 set2	SUMO Mot1 rescue	tim10-1 inh	TIM10 inh	Mot1 SUMO dose
O=C(COC(=O)/C=C/c1ccco1)Nc1ncc(C(F)(F)F)cc1Cl	i	i	588	i	i	i
CC(=O)c1ccc(N2CCN(C(=S)NCc3ccco3)CC2)cc1	i	i	nt	i	i	nt
COc1ccc(NC(=O)Nc2ccc(OC)cc2)cc1	i	i	391	i	i	i
O=C(CNC(=O)c1ccccc1)OCc1cccc(Br)c1	i	i	i	i	i	nt
CCOc1ccccc1N(C)C(=O)CCS(=O)(=O)c1ccc2c(c1)NC(=O)C(C)S2 (centres undefined)	i	i	i	i	i	nt
COc1ccccc1CNc1ncnc2c1nnn2Cc1ccccc1	i	i	514	i	i	i
O=C(O)c1cccc(NC(=O)c2cccc(S(=O)(=O)Nc3cccc([N+](=O)[O-])c3)c2)c1	i	i	418.8	i	i	i
COc1cccc2[nH]c(=O)c(-c3ccccc3)cc12	i	i	453	i	i	i
Cc1ccc(CNC(=O)CCNS(=O)(=O)c2cccs2)cc1	i	i	+	i	i	i
O=C(CSc1nnc(CNC(=O)c2ccccc2F)o1)NCCc1ccccc1	i	i	+	i	i	i
CCOC(=O)c1oc2nc(C(C)C)c3c(c2c1N)CC(C)(C)OC3	i	i	nt	i	i	nt
Cc1cc2c(cc1C)-c1nnc(-c3ccc4ccccc4n3)n1C(C)(C)C2	i	nt	643.8	i	i	i
COc1ccc(NC(=O)C(c2ccccc2)N2CCN(c3ccccn3)CC2)cc1Cl (centres undefined)	i	i	755	i	i	i
COc1ccc(C(=O)C2CCCN(C(=O)c3ccc4nccnc4c3)C2)c(C)c1 (centres undefined)	i	i	i	i	i	nt
CC1(C)CCc2cc(CN3CCN(c4ccccn4)CC3)ccc2O1	i	i	725	i	i	i
COc1ccc(CCN2CC(C(=O)N(C)CC(=O)Nc3cccc(F)c3)CC2=O)cc1OC (centres undefined)	i	i	451	i	i	i
Cc1cccc(N(Cc2ccccc2)C(=O)CSC(C)C(=O)Nc2cc(C)on2)c1 (centres undefined)	i	nt	555	i	i	i
O=C(Nc1nnc(SCC(=O)N2CCOCC2)s1)c1ccccc1	i	i	i	i	i	nt
COc1ccc(CN(C)C(=O)c2sccc2-c2ccccc2)c(OC)c1	i	i	485	i	i	i
CCCCN1C[C@H](C)[C@@H](CC(=O)NCc2ccccc2)C1=O	i	i	i	i	i	nt
Cc1ccc(NC(=O)CN(C)C(=O)COc2cccc3ccc(C)nc23)cc1	i	i	i	i	i	nt
COc1ccc(NC(=S)NC(=O)C2CCC2)cc1	i	i	555	i	i	i
CCCc1ccc(-c2cc(C(=O)N3CCN(c4ccccn4)CC3)c3ccccc3n2)cc1	i	i	i	i	i	nt
Cc1cc(C(F)(F)F)c(C#N)c(=O)[nH]1	i	i	+	i	i	i
O=C(NCc1ccc2c(c1)OCO2)c1ccccc1	i	i	i	i	i	nt
SMILES	tim23-1 inh	PfHsp90 set2	SUMO Mot1 rescue	tim10-1 inh	TIM10 inh	Mot1 SUMO dose
Cc1ccc(S(=O)(=O)Cc2ccc(C(=O)N3CCN(c4ccccn4)CC3)o2)cc1	i	i	537	i	i	i
Cc1ccc(NS(=O)(=O)c2cc(C(=O)Nc3cccc([N+](=O)[O-])c3)ccc2C)cc1	i	i	476.0	i	i	i
CCN1CCCC1CN(Cc1cc2ccc(C)cc2[nH]c1=O)C(=S)Nc1ccccc1OC (centres undefined)	i	i	i	i	i	nt
COc1ccccc1C(C#N)c1cccc(Cl)n1 (centres undefined)	i	i	i	i	i	nt
Cc1ccc(NC(=S)Nc2cccc3ccccc23)cc1	i	i	i	i	i	nt
COc1ccc(/C=C/c2n[nH]c(=O)c(C#N)c2C)cc1	i	i	i	i	i	nt
